Assay results from PubChem BioAssay AID1159580 (chemical genetic matrix, 2015).
The campaign covered roughly 5,500 compounds. About 2,000 (36%) were called active. Roughly 18% stayed inconclusive and do not appear here. Cut-off read from the data, not from the text of the source: active = normalized growth mostly below about 0.91 (no sharp cut-off); inconclusive = no clear call, values can overlap the other calls; inactive = mostly above about 0.92. Some of the results follow.

Experiment: chemical genetic growth profiling, strain panel (AID 1159580);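 note: tested at 20 µM; growth read once vehicle control cultures reached saturation at 30 °C; 1 = growth at the plate median or of vehicle wells; lower values mean less growth of the strain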
Conditions: growth OD
[1] = S. cerevisiae deletion strains, locus YAL013W, strain DEP1, active compounds read low
[2] = S. cerevisiae deletion strains, locus YBR229C, strain ROT2, active compounds read low
[3] = S. cerevisiae deletion strains, locus YDL101C, strain DUN1, active compounds read low
[4] = S. cerevisiae deletion strains, locus YDR150W, strain NUM1, active compounds read low
[5] = S. cerevisiae deletion strains, locus YEL061C, strain CIN8, active compounds read low
[6] = S. cerevisiae deletion strains, locus YGR078C, strain PAC10, active compounds read low
[7] = S. cerevisiae deletion strains, locus YHR030C, strain SLT2, active compounds read low
[8] = S. cerevisiae deletion strains, locus YHR087W, strain rtc3, active compounds read low
[9] = S. cerevisiae deletion strains, locus YJR043C, strain POL32, active compounds read low
[10] = S. cerevisiae deletion strains, locus YJR075W, strain HOC1, active compounds read low
[11] = S. cerevisiae deletion strains, locus YKL190W, strain CNB1, active compounds read low
[12] = S. cerevisiae deletion strains, locus YLR039C, strain RIC1, active compounds read low
[13] = S. cerevisiae deletion strains, locus YLR058C, strain SHM2 (second series), active compounds read low
[14] = S. cerevisiae deletion strains, locus YLR085C, strain ARP6, active compounds read low
[15] = S. cerevisiae deletion strains, locus YLR262C, strain YPT6, active compounds read low
[16] = S. cerevisiae deletion strains, locus YML094W, strain GIM5, active compounds read low
[17] = S. cerevisiae deletion strains, locus YMR219W, strain ESC1, active compounds read low
[18] = S. cerevisiae deletion strains, locus YMR263W, strain SAP30, active compounds read low
[19] = S. cerevisiae deletion strains, locus YNL153C, strain GIM3, active compounds read low
[20] = S. cerevisiae deletion strains, locus YNL298W, strain CLA4 (second series), active compounds read low
[21] = S. cerevisiae deletion strains, locus YNL322C, strain KRE1, active compounds read low
[22] = S. cerevisiae deletion strains, locus YNR030W, strain Alg12, active compounds read low
[23] = S. cerevisiae deletion strains, locus YPL055C, strain LGE1, active compounds read low
[24] = S. cerevisiae deletion strains, locus YPL241C, strain CIN2, active compounds read low
[25] = S. cerevisiae deletion strains, locus YPR135W, strain CTF4, active compounds read low

Measured: normalized growth

CCOC(=O)CCc1cc(N=Cc2cc(Cl)cc(Cl)c2O)c(O)c(N=Cc2cc(Cl)cc(Cl)c2O)c1
active: [1] 0.257 | [2] 0.225 | [3] 0.48 | [4] 0.328 | [5] 0.254 | [6] 0.14 | [7] 0.126 | [8] 0.0846 | S. cerevisiae deletion strains, locus YJL187C, strain SWE1, active compounds read low 0.204 | [9] 0.403 | [10] 0.245 | [11] 0.537 | [12] 0.164 | [13] 0.598 | [14] 0.14 | [15] 0.156 | [16] 0.243 | [17] 0.278 | [18] 0.354 | [19] 0.454 | [20] 0.411 | [21] 0.935 | [22] 0.63 | [23] 0.212 | [24] 0.476 | [25] 0.558 | S. cerevisiae strains, strain wild type, active compounds read low 0.555

CN(C)c1ccc(/C=N\NC(=O)CCc2ccc(O)cc2)c(Cl)c1
inactive: [1] 1.01 | [2] 0.998 | [3] 1.05 | S. cerevisiae deletion strains, locus YDL134C, strain PPH21, active compounds read low 1.01 | [4] 1.01 | [5] 0.974 | [6] 1.02 | [7] 0.992 | [8] 0.995 | [9] 1.01 | [10] 1.01 | [11] 1.01 | [12] 0.951 | [13] 1.01 | [14] 0.999 | [15] 0.946 | [16] 0.974 | [17] 1.01 | [18] 1.02 | S. cerevisiae deletion strains, locus YMR307W, strain GAS1, active compounds read low 0.97 | [19] 1 | [20] 0.999 | [21] 1.01 | [22] 1.01 | [23] 0.985 | [24] 0.967 | [25] 1.01

CCOC(=O)CCc1cc(N=Cc2cc(Br)ccc2O)c(O)c(N=Cc2cc(Br)ccc2O)c1
inactive: S. cerevisiae deletion strains, locus YAR019C, strain CDC15, active compounds read low 0.963 | S. cerevisiae deletion strains, locus YBL105C, strain PKC1, active compounds read low 0.959 | S. cerevisiae deletion strains, locus YBR135W, strain CKS1, active compounds read low 0.968 | S. cerevisiae deletion strains, locus YBR136W, strain MEC1, active compounds read low 0.966 | S. cerevisiae deletion strains, locus YBR160W, strain CDC28, active compounds read low 0.959 | S. cerevisiae deletion strains, locus YDL017W, strain CDC7, active compounds read low 0.962 | S. cerevisiae deletion strains, locus YDL028C, strain MPS1, active compounds read low 0.968 | [3] 0.967 | S. cerevisiae deletion strains, locus YDL108W, strain KIN28, active compounds read low 0.959 | S. cerevisiae deletion strains, locus YDL132W, strain cdc53, active compounds read low 0.961 | S. cerevisiae deletion strains, locus YDL214C, strain PRR2, active compounds read low 0.834 | S. cerevisiae deletion strains, locus YDR052C, strain DBF4, active compounds read low 0.953 | S. cerevisiae deletion strains, locus YDR054C, strain cdc34, active compounds read low 0.951 | S. cerevisiae deletion strains, locus YDR226W, strain ADK1, active compounds read low 0.979 | S. cerevisiae deletion strains, locus YDR477W, strain SNF1, active compounds read low 0.805 | S. cerevisiae deletion strains, locus YER123W, strain YCK3, active compounds read low 0.66 | S. cerevisiae deletion strains, locus YER133W, strain GLC7, active compounds read low 0.788 | S. cerevisiae deletion strains, locus YFL009W, strain cdc4, active compounds read low 0.962 | S. cerevisiae deletion strains, locus YFL029C, strain CAK1, active compounds read low 0.955 | S. cerevisiae deletion strains, locus YFR003C, strain YPI1, active compounds read low 0.961 | S. cerevisiae deletion strains, locus YFR019W, strain FAB1, active compounds read low 0.877 | S. cerevisiae deletion strains, locus YFR028C, strain CDC14, active compounds read low 0.974 | S. cerevisiae deletion strains, locus YGR040W, strain KSS1, active compounds read low 0.824 | S. cerevisiae deletion strains, locus YGR052W, strain FMP48, active compounds read low 0.768 | S. cerevisiae deletion strains, locus YHR079C, strain IRE1, active compounds read low 0.622 | S. cerevisiae deletion strains, locus YHR082C, strain KSP1, active compounds read low 0.843 | S. cerevisiae deletion strains, locus YHR205W, strain SCH9, active compounds read low 0.87 | S. cerevisiae deletion strains, locus YIL147C, strain SLN1, active compounds read low 0.962 | S. cerevisiae deletion strains, locus YJL095W, strain BCK1, active compounds read low 0.643 | S. cerevisiae deletion strains, locus YJL128C, strain PBS2, active compounds read low 0.942 | S. cerevisiae deletion strains, locus YJL157C, strain FAR1, active compounds read low 0.773 | S. cerevisiae deletion strains, locus YJR016C, strain ILV3, active compounds read low 0.968 | S. cerevisiae deletion strains, locus YJR066W, strain TOR1 (second series), active compounds read low 0.764 | S. cerevisiae deletion strains, locus YJR066W, strain TOR1, active compounds read low 0.727 | S. cerevisiae deletion strains, locus YKL048C, strain ELM1, active compounds read low 0.873 | S. cerevisiae deletion strains, locus YKL067W, strain YNK1, active compounds read low 0.823 | S. cerevisiae deletion strains, locus YKL101W, strain HSL1, active compounds read low 0.833 | S. cerevisiae deletion strains, locus YKL193C, strain SDS22, active compounds read low 0.965 | S. cerevisiae deletion strains, locus YKL203C, strain TOR2, active compounds read low 0.786 | S. cerevisiae deletion strains, locus YLR133W, strain CKI1, active compounds read low 0.804 | S. cerevisiae deletion strains, locus YLR403W, strain SFP1, active compounds read low 0.75 | S. cerevisiae deletion strains, locus YML070W, strain DAK1, active compounds read low 0.727 | S. cerevisiae deletion strains, locus YMR001C, strain CDC5, active compounds read low 0.961 | S. cerevisiae deletion strains, locus YMR205C, strain PFK2 (second series), active compounds read low 0.841 | S. cerevisiae deletion strains, locus YMR277W, strain FCP1, active compounds read low 0.971 | S. cerevisiae deletion strains, locus YNL006W, strain LST8, active compounds read low 0.976 | S. cerevisiae deletion strains, locus YNL020C, strain ARK1, active compounds read low 0.79 | S. cerevisiae deletion strains, locus YNL161W, strain CBK1, active compounds read low 0.959 | S. cerevisiae deletion strains, locus YNL183C, strain NPR1, active compounds read low 0.754 | S. cerevisiae deletion strains, locus YNL207W, strain RIO2, active compounds read low 0.957 | S. cerevisiae deletion strains, locus YNL222W, strain SSU72, active compounds read low 0.975 | S. cerevisiae deletion strains, locus YNL307C, strain MCK1 (second series), active compounds read low 0.76 | S. cerevisiae deletion strains, locus YOL078W, strain AVO1, active compounds read low 0.965 | S. cerevisiae deletion strains, locus YOL136C, strain PFK27, active compounds read low 0.679 | S. cerevisiae deletion strains, locus YOR061W, strain CKA2, active compounds read low 0.809 | S. cerevisiae deletion strains, locus YOR119C, strain RIO1, active compounds read low 0.84 | S. cerevisiae deletion strains, locus YOR231W, strain MKK1, active compounds read low 0.657 | S. cerevisiae deletion strains, locus YOR329C, strain SCD5, active compounds read low 0.961 | S. cerevisiae deletion strains, locus YPL031C, strain PHO85, active compounds read low 0.8 | S. cerevisiae deletion strains, locus YPL153C, strain RAD53, active compounds read low 0.784 | S. cerevisiae deletion strains, locus YPL204W, strain HRR25, active compounds read low 0.754 | S. cerevisiae deletion strains, locus YPL209C, strain IPL1, active compounds read low 0.964 | S. cerevisiae deletion strains, locus YPR025C, strain CCL1, active compounds read low 0.954 | S. cerevisiae deletion strains, locus YPR106W, strain ISR1, active compounds read low 0.98 | S. cerevisiae deletion strains, locus YPR111W, strain DBF20, active compounds read low 0.958 | S. cerevisiae deletion strains, strain NNK1, active compounds read low 0.964 | S. cerevisiae deletion strains, strain TSCII, active compounds read low 0.96
active: S. cerevisiae deletion strains, locus YGR092W, strain DBF2, active compounds read low 0.371 | [7] 0.562 | S. cerevisiae deletion strains, locus YLR113W, strain HOG1, active compounds read low 0.65 | S. cerevisiae deletion strains, locus YPL256C, strain CLN2, active compounds read low 0.579
